High-throughput results as filed in PubChem.
BAZ2B inh – inhibitors of human BAZ2B bromodomain. AlphaScreen BAZ2B-H3K14Ac peptide displacement. Potency, µM (titrated, usually from 114 µM), inactives show at the highest dose activity change, negative = inhibition, hits mostly inhibitors. 360,000 compounds, 4.4% hits; further: on the % scale 0 is the no-effect control and ±100 the full control effect; nearly all actives have a fitted effect of over 60% in size
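AlphaScreen luminescence quantifies BAZ2B engagement of H3K14Ac peptide; the protein and biotinylated peptide are both at 50 nM final, buffer PBS pH 7.4 with 0.01% Tween-20, all steps at room temperature.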
L3MBTL1 inh – L3MBTL1 (human) inhibition; Q9Y468; AlphaScreen L3MBTL1–H3K9me1 peptide binding; Potency, µM (titrated, usually from 57.1 µM), without a hit: at the top dose activity, negative = inhibition, usual class: inhibitors; 230,000 compounds, 0.66% hits; AID 485360; further: on the % scale 0 is the no-effect control and ±100 the full control effect; nearly all actives have a fitted effect of over 60% in size
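First, the protein-peptide complex forms for 30 min at room temperature (L3MBTL1 50 nM, biotinylated H3K9me1 peptide 75 nM). Next, compounds are pin-transferred and incubated 30 min. Finally, AlphaScreen beads are added and read after 30 min.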
JMJD2A Tudor – JMJD2A Tudor domain (human) inhibition | 390,000 compounds, 4.4% hits | Potency, µM (titrated, usually from 114 µM), inactives show at the highest dose activity change, negative = inhibition, most hits filed as inhibitors | AlphaScreen JMJD2A-Tudor / H3K4me3 peptide binding | O75164; further: on the % scale 0 is the no-effect control and ±100 the full control effect; nearly all actives have a fitted effect of over 50% in size
G9a block – inhibitors of human histone lysine methyltransferase G9a; Q96KQ7; G9a H3K9 monomethylation, AlphaScreen, 2 h; Potency, µM (doses to about 102 µM), for the others: at the top dose activity, negative = inhibition, hits mostly inhibitors; 350,000 compounds, 8.8% hits; AID 504332; further: on the % scale 0 is the no-effect control and ±100 the full control effect; nearly all actives have a fitted effect of over 75% in size
Target sequence (Q96KQ7 913-1193 limits assumed): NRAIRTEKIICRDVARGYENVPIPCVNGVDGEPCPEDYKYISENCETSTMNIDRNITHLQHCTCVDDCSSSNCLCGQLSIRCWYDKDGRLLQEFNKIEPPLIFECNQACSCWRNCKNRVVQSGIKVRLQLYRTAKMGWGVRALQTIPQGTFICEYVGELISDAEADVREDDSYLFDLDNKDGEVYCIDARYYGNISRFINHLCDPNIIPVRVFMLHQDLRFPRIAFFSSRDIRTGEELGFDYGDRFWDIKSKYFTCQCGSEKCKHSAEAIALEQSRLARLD
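Using a bead-based AlphaScreen, monomethylated H3K9 product from 2 h room-temperature reactions (G9a 20 nM, peptide 500 nM, SAM 20 uM) was detected with 0.5 ug/mL rabbit anti-H3K9me1 antibody.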
HP1b chromo inh – blocks HP1-beta chromodomain binding to methylated histone tails. P83916. AlphaScreen HP1-beta / biotin-H3K9me3 peptide binding. Potency, µM (titrated, usually from 114 µM), for the others: at the top dose activity change, negative = inhibition, hits mostly inhibitors. 390,000 compounds, 0.56% hits; further: nearly all actives have a fitted effect of over 70% in size
Target sequence (P83916 whole entry, looked up): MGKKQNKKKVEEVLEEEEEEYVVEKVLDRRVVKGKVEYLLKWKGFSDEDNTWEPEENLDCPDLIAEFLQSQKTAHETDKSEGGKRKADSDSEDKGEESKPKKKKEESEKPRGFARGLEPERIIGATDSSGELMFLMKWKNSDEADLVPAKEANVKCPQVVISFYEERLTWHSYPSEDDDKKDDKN
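HP1-beta protein (50 nM final) preincubated 30 min at room temperature with biotinylated H3(1-18)K9me3 peptide (50 nM) in PBS pH 7.4, 0.01% Tween-20, then compound added for 30 min. AlphaScreen streptavidin donor/nickel chelate acceptor beads (10 ug/mL final), 30 min dark, luminescence read.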
The depositor's hits bear a star; ? = inconclusive; . = no result shown; [ ] = another dose, or the depositor's remark. An excerpt weighted towards active compounds, which were near 11% of everything screened. The call rests on the fitted dose curve; in most records, active means well fitted inhibition curve with a large enough effect; inconclusive means small, poorly fitted or top-dose-only effect; inactive means no such curve, though single readings can be large or run the other way. Potency means the concentration at half of the fitted maximal effect.

SMILES	BAZ2B inh	L3MBTL1 inh	JMJD2A Tudor	G9a block	HP1b chromo inh
CCc1noc(C)c1C(=O)NC1CC(C)(C)Cc2c1cnn2-c1ccccc1 (stereo not given)	-2%	.	.	-11%	.
OCC1(CO)COC(C(Cl)(Cl)Cl)OC1	.	.	.	-9%[12.7 µM]	.
CC1=C(C(=O)Nc2ccccc2)C(c2ccncc2)n2nc(SCc3ccccc3)nc2N1 (stereo not given)	?	.	-10%	-4%[59 µM]	23%
COc1ccccc1NC(=O)CSc1nc(-c2cccc(Cl)c2)nc2c1Cc1c(CO)cnc(C)c1O2	2%	.	-16%	17%[59 µM]	40%
COc1ccc(-c2noc(CCC(=O)O)n2)cc1	-5%	-6%	-10%	-25%	14%
CCOC(=O)c1cc2c(=O)n3ccccc3nc2n(CCCOC)c1=NC(=O)c1cccnc1	10%	?	.	10µM*	.
Cc1cccc(CNC(=O)c2ccccc2NC(=O)C2=CSCCO2)c1	2%	.	-30%	33%	11%
COc1ccc(CCN2C(=O)CC(NNc3ccc([N+](=O)[O-])cc3)C2=O)cc1OC (stereo not given)	-36%	-8%	-21%	14µM*	8%
CCn1nc([N+](=O)[O-])c(C(C#N)c2nc3ccccc3n2C)c(Cl)c1=O (stereo not given)	40µM*	-13%	?	?	?
Cc1cc(Cl)ccc1NC(=O)C1CCCN(c2nnc(C)c3c(C)n(-c4ccccc4)nc23)C1 (stereo not given)	-6%	.	-19%	?	0%
COn1cnnc1-c1ccccc1	7%	-6%	-7%	13µM*	27%
Cc1oc(-c2cc(F)ccc2F)nc1CN1CCN(c2cnccn2)CC1	71µM*	-8%	-20%	.	26%
COC(=O)CSc1cnc2ccccc2n1	?	.	10%	17%[59 µM]	33%
O=C(O)c1ccc(Cl)c(NC(=S)NC(=O)c2cccc(COc3ccccc3)c2)c1	50µM*	.	?	-1%	?
CCn1c(SCC(=O)Nc2cc(OC)ccc2OC)nc2c(c1=O)SCC2	79µM*	.	?	-28%	-19%
O=Cc1cn(CCC(=O)O)nc1-c1cccc(Cl)c1	-22%	3%[11.4 µM]	-6%	-41%	14%
CCOc1ccc2cc(C3CC(c4ccco4)=NN3S(=O)(=O)c3ccccc3)c(Cl)nc2c1 (stereo not given)	?	-1%	-34%	10µM*	-7%
O=C(NNc1ccc(F)cc1F)c1c(F)cccc1Cl	-2%	4%	-14%	-2%	-4%
COc1ccc(NC(=O)CCc2c(C)nc3c(-c4ccccc4)c(C)nn3c2C)cc1Cl	1%	.	10%	-5%[59 µM]	32%
CCCc1nc(NCc2ccccc2)c(C#N)c2c1CCCC2	41%	15%	22%	97%	117%
Cn1cnnc1Sc1ccc(C(=O)NCCC23CC4CC(CC(C4)C2)C3)cc1[N+](=O)[O-]	?	-16%	?	-3%[59 µM]	?
CCn1c(SCC(=O)NCc2ccco2)nc2c(c1=O)SC(C)C2 (stereo not given)	-7%	-2%	-33%	14µM*	5%
O=C(CCN1C(=O)/C(=C/c2ccccc2F)SC1=S)NC1C=CS(=O)(=O)C1 (stereo not given)	?	.	-14%	1%	29%
O=C1c2ccccc2-c2c1cccc2C(=O)N(CCO)CCO	3%	.	-24%	17%[59 µM]	20%
CCCCCn1c(CCCNC(=O)c2cccc(C)c2)nc2ccccc21	-23%	.	-25%	3%[59 µM]	31%
CCOC(=O)c1c(NC(=S)Nc2ccccc2)sc2c1CCN(CC)C2	-35%	-4%	-1%	35µM*	25%
CC(Cc1c[nH]c2ccccc12)C(=O)NCc1ccco1 (stereo not given)	50µM*	.	?	32µM*	?
CCc1ccc(C(=O)c2cn(CC(=O)Nc3ccc(C)c(C)c3)c3ccccc3c2=O)cc1	?	.	-14%	-30%[59 µM]	38%
O=C(CSC1=NNC(c2ccccn2)S1)Nc1cccc(Cl)c1 (stereo not given)	7.1µM*	.	22µM*	.	14%
c1cc(N2CCCC2)ccc1C(c1nnnn1C1CCCCC1)N1CCOCC1 (stereo not given)	?	-18%	?	10µM*	-18%
